# Results from PubChem BioAssay (NCATS).
# A number with no mark means an inactive call. Records with an inconclusive call do not appear. The source made the active and inactive calls. Unless noted, the call rests on the fitted dose curve; in most records, active means well fitted curve in either direction with a large enough effect (not every such curve was filed as active); inconclusive means small, poorly fitted or top-dose-only effect, or another doubt; inactive means flat fitted curve, though single readings scatter.
# Columns and labels:
# [1] = molecular target: Lysosomal acid glucosylceramidase (Homo sapiens) (UniProt P04062); assay: Glucocerebrosidase-p2 (AID 348; in the data active means potency below about 10 µM; further: potency means the concentration at half of the fitted maximal effect); conditions: purified GBA, blue fluorogenic substrate, 40 min
# Chain of Lysosomal acid glucosylceramidase (Homo sapiens) (P04062 whole entry, looked up): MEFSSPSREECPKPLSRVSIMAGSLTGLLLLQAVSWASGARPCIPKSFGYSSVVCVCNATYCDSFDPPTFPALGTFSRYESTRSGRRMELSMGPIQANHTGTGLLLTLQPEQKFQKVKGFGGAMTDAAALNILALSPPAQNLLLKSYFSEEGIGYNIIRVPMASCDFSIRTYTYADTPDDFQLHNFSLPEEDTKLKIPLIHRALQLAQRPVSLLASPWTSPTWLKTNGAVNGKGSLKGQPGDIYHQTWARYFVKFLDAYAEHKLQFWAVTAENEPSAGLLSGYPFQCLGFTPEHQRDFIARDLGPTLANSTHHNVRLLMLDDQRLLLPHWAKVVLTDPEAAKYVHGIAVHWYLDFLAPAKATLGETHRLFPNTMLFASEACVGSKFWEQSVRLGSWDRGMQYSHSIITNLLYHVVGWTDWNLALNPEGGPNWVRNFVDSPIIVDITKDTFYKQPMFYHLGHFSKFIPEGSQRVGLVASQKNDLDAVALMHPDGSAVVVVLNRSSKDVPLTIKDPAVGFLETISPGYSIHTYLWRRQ
# Summary of the method: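 Compounds titrated from 0.6 nM upwards against 0.2 nM enzyme in pH 5.9 citric acid/KH2PO4, taurocholate, tween-20; blue fluorogenic substrate 80 uM, 40 min room temperature, stopped and read Ex 365/Em 440 for AC50.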
# [2] = AP1 Signaling Pathway (AID 357); conditions: ME-180 AP-1-bla reporter, EGF-induced, beta-lactamase ratio, 5 h; at 7.69 µM (top of the series) unless noted;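 further: ME-180 reporter cells stimulated with EGF at its EC50 level; on the % scale 0 is the no-effect control and ±100 the full control effect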
# Summary of the method: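 Beta-lactamase reporter under AP-1 response element, ME-180 background. Stimulus: EC50 EGF. Compound exposure 5 h, 37 °C. Detection: CCF4, 2.5 h RT, 460/530 nm. Values: AC50 from titration.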
# [3] = NFAT Signaling Pathway (AID 444); conditions: Jurkat NFAT-bla M1, carbachol, beta-lactamase ratio, 5 h; at 7.69 µM (top of the series) unless noted;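 further: carbachol stimulus at about its EC50 of 1 µM final; on the % scale 0 is the no-effect control and ±100 the full control effect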
# Summary of the method: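 Jurkat cells with NFAT-driven β-lactamase reporter and co-expressed M1 receptor, stimulated with carbachol (final 1 uM, ~EC50), compound titration, 5 h at 37 °C. CCF4 loaded 1 h at RT; 460/530 nm ratio gave %activity and AC50.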
# [4] = Stat Signaling Pathway (AID 446); conditions: ME-180 SIE beta-lactamase reporter, IL-6 stimulated, 5 h; at 7.69 µM (top of the series) unless noted;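 further: ME-180 cervical cancer cells given 40 pM IL-6 alongside compound; SIE-controlled beta-lactamase reporter measured as 460/530 nm FRET emission ratio; on the % scale 0 is the no-effect control and ±100 the full control effect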
# Summary of the method: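 Reporter line: ME-180 cervical carcinoma, SIE-beta-lactamase. Treatment: compound with 40 pM IL-6, 5 hrs, 37 C, in low-serum OPTI-MEM with 10 mM HEPES pH 7.3. Detection: 460/530 nm fluorescence.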
# [5] = molecular target: Glucocorticoid receptor (Homo sapiens) (UniProt P04150); assay: GR-GFP Redistribution (AID 450;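 active means compounds whose dose series gives a full or clear partial fitted curve of increased nuclear translocation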; further: potency means the concentration at half of the fitted maximal effect); conditions: U2OS GR-GFP nuclear translocation, laser cytometry, 2 h
# Chain of Glucocorticoid receptor (Homo sapiens) (P04150 whole entry, looked up, the tested form may be a part): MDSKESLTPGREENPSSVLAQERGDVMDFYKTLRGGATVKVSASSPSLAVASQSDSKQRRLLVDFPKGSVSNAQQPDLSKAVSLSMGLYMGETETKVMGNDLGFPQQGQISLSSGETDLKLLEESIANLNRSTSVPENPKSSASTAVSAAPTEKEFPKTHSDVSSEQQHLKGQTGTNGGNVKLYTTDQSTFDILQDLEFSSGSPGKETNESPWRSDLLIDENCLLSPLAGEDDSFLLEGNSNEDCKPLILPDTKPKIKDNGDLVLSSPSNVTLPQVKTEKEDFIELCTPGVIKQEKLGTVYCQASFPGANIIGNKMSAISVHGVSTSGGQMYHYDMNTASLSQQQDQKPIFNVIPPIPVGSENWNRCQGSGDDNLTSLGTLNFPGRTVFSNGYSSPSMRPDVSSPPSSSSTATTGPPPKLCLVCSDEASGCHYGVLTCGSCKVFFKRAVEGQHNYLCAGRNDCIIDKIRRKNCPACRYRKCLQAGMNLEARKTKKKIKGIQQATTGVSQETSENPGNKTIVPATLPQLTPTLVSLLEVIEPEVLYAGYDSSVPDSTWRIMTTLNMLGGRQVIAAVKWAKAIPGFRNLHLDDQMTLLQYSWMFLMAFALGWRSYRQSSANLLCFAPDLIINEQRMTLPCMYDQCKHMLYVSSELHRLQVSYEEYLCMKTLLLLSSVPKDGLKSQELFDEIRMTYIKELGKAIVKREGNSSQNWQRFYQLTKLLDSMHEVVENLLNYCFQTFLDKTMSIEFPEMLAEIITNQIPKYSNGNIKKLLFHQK
# [6] = molecular target: Glucocorticoid receptor (Homo sapiens) (UniProt P04150); assay: GR-EFC Redistribution (AID 451; calls by dose curve; further: potency means the concentration at half of the fitted maximal effect); conditions: CHO-K1 GR-EFC translocation, beta-gal luminescence, 2 h
# Summary of the method: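 CHO-K1 cells expressing nuclear EA and GR-ED fragments of b-gal; compounds titrated up to 46 uM final, 2 h at 37 C. GR nuclear translocation read as complemented b-gal luminescence after 1 h RT detection.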
# [7] = molecular target: Mitogen-activated protein kinase 10 (Mus musculus) (UniProt Q61831); assay: JNK3 AlphaScreen Assay (AID 530); conditions: JNK3 lysate, c-Jun phosphorylation; series mostly up to 11.4 µM;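 further: kinase came from lysate of stimulated human HepG2 cells; signal reports phosphorylation of biotinylated GST-cJun 1-79 at Ser73 with 10 µM ATP; on the % scale 0 is the no-effect control and ±100 the full control effect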
# Summary of the method: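 Pre-activated (IL-1β/TNFα) JNK3 in HepG2 lysates phosphorylates biotin-GST-cJun(1-79), 10 uM ATP; anti-phospho-cJun(Ser73) AlphaScreen read at room temperature, pH 7.6 Tris buffer. Compounds pre-incubated 15 min as titrations.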
# [8] = molecular target: 3',5'-cyclic-AMP phosphodiesterase 4B (Homo sapiens) (UniProt Q07343); assay: qHTS Assay for Inhibitors of PDE-IV (AID 607; active means well fitted activation curve with a large enough effect in the main read-out, with a control signal flat, not every such curve was filed as active; further: % of control where 0% means no effect); conditions: HEK293 ACTOne CNG channel cells, membrane potential fluorescence; series mostly up to 22.9 µM
# Chain of 3',5'-cyclic-AMP phosphodiesterase 4B (Homo sapiens) (Q07343 whole entry, looked up): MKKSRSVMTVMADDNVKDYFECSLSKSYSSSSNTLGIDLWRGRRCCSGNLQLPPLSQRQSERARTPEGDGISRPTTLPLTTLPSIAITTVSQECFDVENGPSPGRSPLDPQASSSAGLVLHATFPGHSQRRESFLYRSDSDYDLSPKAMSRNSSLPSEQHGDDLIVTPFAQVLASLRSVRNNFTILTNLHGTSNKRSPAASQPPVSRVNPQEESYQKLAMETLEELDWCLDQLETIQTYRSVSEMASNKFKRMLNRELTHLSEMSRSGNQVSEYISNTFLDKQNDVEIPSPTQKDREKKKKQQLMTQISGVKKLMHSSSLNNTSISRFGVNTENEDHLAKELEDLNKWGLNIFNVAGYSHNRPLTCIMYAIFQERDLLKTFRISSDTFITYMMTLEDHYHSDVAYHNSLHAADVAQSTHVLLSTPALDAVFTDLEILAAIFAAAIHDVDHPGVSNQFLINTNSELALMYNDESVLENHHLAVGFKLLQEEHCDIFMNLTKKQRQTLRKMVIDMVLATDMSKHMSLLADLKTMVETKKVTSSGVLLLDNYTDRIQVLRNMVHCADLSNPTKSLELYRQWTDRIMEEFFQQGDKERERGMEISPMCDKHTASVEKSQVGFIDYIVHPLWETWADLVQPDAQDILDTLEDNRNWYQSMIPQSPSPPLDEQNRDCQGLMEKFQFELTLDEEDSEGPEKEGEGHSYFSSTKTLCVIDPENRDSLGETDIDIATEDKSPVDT
# Summary of the method: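 Cell-based read-out of cAMP via a modified cyclic nucleotide-gated channel and membrane potential dye (535/590 nm) in HEK293 cells expressing PDE4 endogenously. Compounds tested up to 22.9 uM final; 100 uM RO 20-1724 reference.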
# [9] = molecular target: Cytochrome P450 3A4 (Homo sapiens) (UniProt P08684); assay: qHTS Assay for Activators of Cytochrome P450 3A4 (AID 885; active means well fitted curve in the direction sought with a large enough effect; an effect the other way counts as inactive or inconclusive; further: nearly all actives have a fitted effect of over 65% in size); conditions: recombinant CYP3A4, Luciferin-PPXE luminescence, 60 min; series mostly up to 11.4 µM
# Chain of Cytochrome P450 3A4 (Homo sapiens) (P08684 whole entry, looked up): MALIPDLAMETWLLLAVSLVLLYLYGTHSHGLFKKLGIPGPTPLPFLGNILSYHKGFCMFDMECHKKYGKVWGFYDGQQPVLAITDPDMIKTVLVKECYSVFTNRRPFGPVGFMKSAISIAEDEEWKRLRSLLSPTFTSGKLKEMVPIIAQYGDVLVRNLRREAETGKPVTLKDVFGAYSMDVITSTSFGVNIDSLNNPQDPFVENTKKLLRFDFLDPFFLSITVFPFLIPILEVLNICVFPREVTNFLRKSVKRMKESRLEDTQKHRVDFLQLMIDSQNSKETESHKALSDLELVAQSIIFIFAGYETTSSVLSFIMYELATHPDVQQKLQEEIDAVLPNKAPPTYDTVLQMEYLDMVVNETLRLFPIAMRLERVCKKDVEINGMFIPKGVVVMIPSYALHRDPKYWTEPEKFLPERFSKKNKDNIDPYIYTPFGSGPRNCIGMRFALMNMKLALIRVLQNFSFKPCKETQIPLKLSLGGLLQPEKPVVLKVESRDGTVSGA
# Summary of the method: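 Signal was normalized against complete inhibition by 57 uM ketoconazole. The reaction used 20nM CYP3A4 with 25uM Luciferin-PPXE, 10-min compound preincubation and a 60-min NADPH-supported step at RT.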
# [10] = molecular target: Cytochrome P450 3A4 (Homo sapiens) (UniProt P08684); assay: qHTS Assay for Inhibitors and Substrates of Cytochrome P450 3A4 (AID 884; active means well fitted curve in the direction sought with a large enough effect; an effect the other way counts as inactive or inconclusive; further: nearly all actives have a fitted effect of over 50% in size; further: potency means the concentration at half of the fitted maximal effect); conditions: recombinant CYP3A4, Luciferin-PPXE luminescence; series mostly up to 57.1 µM
# Summary of the method: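 20 nM human CYP3A4 with 25 uM Luciferin-PPXE (at KM) in 200 mM KPO4, preincubated 10 min with compound; NADPH regeneration started a 60 min RT reaction. Luciferin detected by luminescence, normalized to 57 uM ketoconazole as full inhibition.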
# [11] = molecular target: Cytochrome P450 2C9 (Homo sapiens) (UniProt P11712); assay: qHTS Assay for Inhibitors and Substrates of Cytochrome P450 2C9 (AID 883; active means well fitted curve in the direction sought with a large enough effect; an effect the other way counts as inactive or inconclusive; further: potency means the concentration at half of the fitted maximal effect; nearly all actives have a fitted effect of over 60% in size); conditions: recombinant CYP2C9, luciferin-H luminescence, 60 min; series mostly up to 11.4 µM
# Chain of Cytochrome P450 2C9 (Homo sapiens) (P11712 whole entry, looked up): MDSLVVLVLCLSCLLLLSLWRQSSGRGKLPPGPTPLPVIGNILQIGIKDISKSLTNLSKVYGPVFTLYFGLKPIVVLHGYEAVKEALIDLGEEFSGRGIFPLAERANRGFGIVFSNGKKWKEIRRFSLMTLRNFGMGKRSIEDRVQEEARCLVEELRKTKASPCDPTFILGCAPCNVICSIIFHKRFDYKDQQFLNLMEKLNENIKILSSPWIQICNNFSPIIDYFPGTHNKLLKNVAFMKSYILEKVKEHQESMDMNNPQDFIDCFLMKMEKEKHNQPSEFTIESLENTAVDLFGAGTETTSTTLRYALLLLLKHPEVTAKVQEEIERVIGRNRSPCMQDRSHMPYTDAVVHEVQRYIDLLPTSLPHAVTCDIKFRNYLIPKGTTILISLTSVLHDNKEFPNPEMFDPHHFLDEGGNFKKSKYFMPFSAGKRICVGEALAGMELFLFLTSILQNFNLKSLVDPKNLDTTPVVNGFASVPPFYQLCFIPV
# Summary of the method: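 Signal: luciferase luminescence reporting luciferin produced by CYP2C9. Conditions: 10nM enzyme, Luciferin-H 100uM at KM, 25mM KPO4, 37C, 60 min NADPH-driven reaction. Reference: 57uM sulphaphenazole as 100% inhibition.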
# [12] = molecular target: Cytochrome P450 2C19 (Homo sapiens) (UniProt P33261); assay: qHTS Assay for Inhibitors and Substrates of Cytochrome P450 2C19 (AID 899; active means well fitted curve in the direction sought with a large enough effect; an effect the other way counts as inactive or inconclusive; further: potency means the concentration at half of the fitted maximal effect; nearly all actives have a fitted effect of over 60% in size); conditions: recombinant CYP2C19, luciferin-H EGE luminescence; series mostly up to 11.4 µM
# Chain of Cytochrome P450 2C19 (Homo sapiens) (P33261 whole entry, looked up): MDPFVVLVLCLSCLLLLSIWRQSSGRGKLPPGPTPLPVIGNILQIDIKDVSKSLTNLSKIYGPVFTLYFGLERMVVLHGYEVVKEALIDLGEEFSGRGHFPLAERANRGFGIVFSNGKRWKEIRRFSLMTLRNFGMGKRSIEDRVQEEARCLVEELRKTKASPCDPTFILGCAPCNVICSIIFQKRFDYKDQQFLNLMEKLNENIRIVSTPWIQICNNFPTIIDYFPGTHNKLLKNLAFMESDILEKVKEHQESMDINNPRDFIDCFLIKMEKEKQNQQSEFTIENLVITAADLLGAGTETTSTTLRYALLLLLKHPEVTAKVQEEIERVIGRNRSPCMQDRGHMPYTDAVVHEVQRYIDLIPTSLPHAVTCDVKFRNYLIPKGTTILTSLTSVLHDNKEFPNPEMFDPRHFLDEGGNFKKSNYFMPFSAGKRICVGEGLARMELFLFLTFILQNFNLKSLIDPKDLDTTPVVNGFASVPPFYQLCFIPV
# Summary of the method: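 Signal comes from luciferase acting on luciferin released by CYP2C19-mediated hydroxylation of Luciferin-H EGE, 10uM (KM). Assay mix: 5nM enzyme, 50mM KPO4; 60 min at 37C with NADPH regeneration. Data normalized against 57uM ketoconazole.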
SMILES,Potency [1],"activity change, negative = inhibition [2]","activity change, negative = inhibition [3]","activity, negative = inhibition [4]",Potency [5],Potency [6],Potency [7],Potency [8],Potency [9],Potency [10],Potency [11],Potency [12],"activity change, negative = inhibition [10]"
N[C@@H](CNO)C(=O)O,> 11.4 µM,7.51%,0.975%,-9.2%,> 46 µM,> 9.22 µM,inactive,inactive,–,–,–,–,–
CC(C)(C)c1ccc(-c2nnc(SCc3ccc(Cl)cc3)n2-c2cccc(C(F)(F)F)c2)cc1,> 11.4 µM,5.08%,-23.1%,3.24%,> 46 µM,> 9.22 µM,inactive,inactive,inactive,–,–,–,–
CC(=O)n1c(COS(C)(=O)=O)nc2ccccc21,> 11.4 µM,-2.19%,8.51%,-1.19%,> 46 µM,> 9.22 µM,inactive,inactive,–,–,–,–,–
CN1CCN(c2ccc3nc(-c4ccc5nc(-c6ccc(O)cc6)[nH]c5c4)[nH]c3c2)CC1,> 11.4 µM,-22.4%,-8.32%,23.8%,> 46 µM,> 9.22 µM,inactive,inactive,–,–,–,–,–
Cn1c(=O)c(CCc2ccccc2)nc2cnc(N3CCNCC3)nc21,> 11.4 µM,-6.16%,8.46%,11.7%,> 9.22 µM,> 46 µM,inactive,inactive,inactive,–,–,–,–
O=c1c(-c2ccccc2)nc2cnc(Oc3ccccc3)nc2n1C1CC1,> 11.4 µM,-26.4%,2.32%,-5.21%,> 9.22 µM,> 46 µM,inactive,inactive,–,inactive,–,–,–
O=S1(=O)CCN(c2ccccc2CC(c2c[nH]c3ccccc23)c2c[nH]c3ccccc23)CC1,> 11.4 µM,-12.9%,-27.4%,-20.7%,> 46 µM,> 9.22 µM,inactive,inactive,inactive,–,3.16 µM (active),3.16 µM (active),–
CSc1nc2cc(S(=O)(=O)N3CCCCC3)ccc2s1,> 11.4 µM,-19.7%,-0.492%,-6.1%,> 46 µM,> 9.22 µM,inactive,inactive,–,–,–,1.26 µM (active),50.1% [at 11.4 µM]
O=c1[nH]c(SCc2ccccc2[N+](=O)[O-])nc2nc[nH]c12,> 11.4 µM,9.58%,13.2%,10.1%,> 46 µM,> 9.22 µM,inactive,inactive,inactive,–,–,–,-21.6% [at 11.4 µM]
NNC(=O)CCSc1ccccc1,> 11.4 µM,7.31%,10.9%,-4.96%,> 46 µM,> 9.22 µM,inactive,inactive,inactive,3.98 µM (active),–,3.98 µM (active),–
C[C@@H](C(=O)O)/C(=C/c1ccc2c(c1)OCO2)C(=O)O,> 11.4 µM,-12.8%,1.64%,-5.22%,> 46 µM,> 9.22 µM,inactive,inactive,inactive,–,2.51 µM (active),–,–
CC(=O)Nc1ccc2c(c1)C(=Nc1ccc(C(=O)O)cc1)c1ccccc1-2,> 11.4 µM,2.47%,27.4%,4.14%,> 46 µM,> 9.22 µM,inactive,inactive,inactive,–,–,–,–
CC(=O)O[C@@H]1CC[C@]2(C)C(=C[C@@H]([C@@H]3C=C4C[C@@H](OC(C)=O)CC[C@]4(C)C4=C3[C@H]3C[C@@H]5O[C@@]6(CC[C@H](C)CO6)[C@@H](C)[C@@H]5[C@@]3(C)CC4)C3=C2CC[C@@]2(C)[C@H]4[C@@H](C)[C@]5(CC[C@H](C)CO5)O[C@@H]4C[C@H]32)C1,> 11.4 µM,7.21%,21%,-1.63%,> 46 µM,> 9.22 µM,inactive,inactive,–,–,–,–,–
C[N+](C)(C)CC(=O)N/N=C\c1ccncc1,> 11.4 µM,-2.8%,3.32%,8.79%,> 46 µM,> 9.22 µM,inactive,inactive,–,–,–,–,–
FC(F)(F)c1nc2nc(Cl)c(Cl)nc2n1CCCN1CCOCC1,> 11.4 µM,9.81%,-3.79%,2.08%,> 46 µM,> 9.22 µM,inactive,inactive,–,–,2.51 µM (active),–,–
